{
  "source": "PubChem BioAssay (EPA / NIEHS)",
  "key": {"[1]": {"target": "zebrafish Estrogen Receptor (ESR1), esr1 (gene 259252) (UniProt P57717)", "sequence (P57717 whole entry, looked up, the tested form may be a part)": "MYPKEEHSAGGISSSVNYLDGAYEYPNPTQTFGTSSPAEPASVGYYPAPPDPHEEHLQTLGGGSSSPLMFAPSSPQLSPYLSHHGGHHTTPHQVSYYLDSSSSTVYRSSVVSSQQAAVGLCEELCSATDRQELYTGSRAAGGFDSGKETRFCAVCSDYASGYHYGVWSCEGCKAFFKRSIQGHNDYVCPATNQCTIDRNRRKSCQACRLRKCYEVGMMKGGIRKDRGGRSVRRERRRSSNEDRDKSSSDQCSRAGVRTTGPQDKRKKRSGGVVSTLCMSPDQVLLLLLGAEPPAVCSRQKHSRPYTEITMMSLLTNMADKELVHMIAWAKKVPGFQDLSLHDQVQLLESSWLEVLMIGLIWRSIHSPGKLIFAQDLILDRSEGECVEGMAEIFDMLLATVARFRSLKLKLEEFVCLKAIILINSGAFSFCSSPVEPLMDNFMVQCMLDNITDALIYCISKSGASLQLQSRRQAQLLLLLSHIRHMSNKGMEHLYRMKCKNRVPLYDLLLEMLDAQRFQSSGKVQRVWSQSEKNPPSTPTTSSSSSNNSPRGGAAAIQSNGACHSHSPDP", "assay": "ATG_zfER1_XSP1: Attagene TRANS-FACTORIAL Multi-Species (XSP1) HepG2 Assay for zebrafish Estrogen Receptor (ESR1) (AID 2283772)", "in_short": "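Exogenous chimeric receptor-GAL4 activity is measured in transiently transfected human HepG2 liver cells after 24 h compound exposure. Reporter transcripts are detected by RT-PCR and fluorescent capillary electrophoresis, analysed for signal gain relative to DMSO.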"}, "[2]": {"assay": "ACEA_AR_agonist_AUC_viability: ACEA Biosciences xCELLigence Real-Time Cell Analysis on Androgen Receptor Agonism for Viability (AID 2283775)", "in_short": "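Real-time impedance tracking of 22Rv1 growth, readings every 5 min for 5 h then hourly; area-under-curve viability endpoint at 80 hours, relative to DMSO. Compounds at eight concentrations, 1:4 steps, top 100 uM, n = 2.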"}, "[3]": {"assay": "ACEA_AR_antagonist_AUC_viability: ACEA Biosciences xCELLigence Real-Time Cell Analysis on Androgen Receptor Antagonism for Viability (AID 2283776);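 note: 22Rv1 human prostate cancer cells growing on impedance electrode plates; hits lower the growth signal relative to DMSO meaning cytotoxicity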", "in_short": "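Impedance read-out (RT-CES): area under growth curve at 80 h post-dose, loss of signal scored vs DMSO baseline. 22Rv1 cells; 8-pt 1:4 series, top 100 uM final, ≤0.5% DMSO; biological duplicate.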"}, "AR (gene 367)": {"target": "AR (gene 367) (UniProt P10275)", "sequence (P10275 whole entry, looked up)": "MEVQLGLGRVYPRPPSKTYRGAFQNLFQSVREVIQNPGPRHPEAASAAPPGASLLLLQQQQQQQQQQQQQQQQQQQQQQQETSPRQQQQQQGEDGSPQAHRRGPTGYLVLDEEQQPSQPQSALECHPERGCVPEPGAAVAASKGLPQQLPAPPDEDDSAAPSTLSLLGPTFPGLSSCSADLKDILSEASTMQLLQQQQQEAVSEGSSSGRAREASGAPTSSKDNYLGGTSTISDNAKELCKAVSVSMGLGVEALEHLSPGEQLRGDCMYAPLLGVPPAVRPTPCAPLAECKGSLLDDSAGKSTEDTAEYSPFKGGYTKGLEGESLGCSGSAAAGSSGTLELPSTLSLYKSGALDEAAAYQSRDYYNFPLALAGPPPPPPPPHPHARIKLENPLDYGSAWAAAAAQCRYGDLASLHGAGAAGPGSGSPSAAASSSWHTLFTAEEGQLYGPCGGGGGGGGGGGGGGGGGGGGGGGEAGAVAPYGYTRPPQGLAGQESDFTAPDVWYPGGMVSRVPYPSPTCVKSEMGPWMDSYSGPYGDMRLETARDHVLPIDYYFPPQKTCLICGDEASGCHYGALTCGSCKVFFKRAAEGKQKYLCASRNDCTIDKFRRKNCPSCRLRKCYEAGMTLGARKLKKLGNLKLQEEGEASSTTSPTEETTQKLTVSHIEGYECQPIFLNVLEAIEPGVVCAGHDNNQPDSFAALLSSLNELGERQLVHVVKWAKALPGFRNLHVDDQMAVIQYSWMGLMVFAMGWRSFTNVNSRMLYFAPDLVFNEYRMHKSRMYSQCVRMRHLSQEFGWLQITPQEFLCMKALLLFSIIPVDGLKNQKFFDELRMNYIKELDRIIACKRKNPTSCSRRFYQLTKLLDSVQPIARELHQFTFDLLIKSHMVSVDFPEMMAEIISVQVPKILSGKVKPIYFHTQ", "assay": "ACEA_AR_agonist_80hr: ACEA Biosciences xCELLigence Real-Time Cell Analysis on Androgen Receptor Agonism for Proliferation (AID 2283783);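 note: hits increase impedance growth signal above DMSO baseline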", "in_short": "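Androgen-driven proliferation in 22Rv1 cells is tracked as electrical impedance, taken 80 h after continuous exposure to compound (eight concentrations, 1:4 steps, maximum 100 uM final). Activity is fitted in the positive direction with DMSO as baseline.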"}, "[4]": {"assay": "STM_H9_NormalizedViability: Cytotoxicity Assessment at 120 hours in the Stemina devTOX quickPredict H9 human embryonic stem cell (hESC)-based Assay (AID 2283784)", "in_short": "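Pluripotent H9 cells dosed, fresh medium plus compound q24h → cell layer read by CellTiter-Fluor → RFU blank-corrected, normalized to DMSO 0.1% mean. Loss-of-signal fit, DMSO as baseline.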"}, "[5]": {"assay": "ATG_M_06_XSP1: Attagene TRANS-FACTORIAL Multi-Species (XSP1) HepG2 Assay for M06 Transcription Factor (Internal Marker) (AID 2283790)", "in_short": "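Transfected HepG2 multi-reporter system treated 24 h in the presence of 3 nM 6-alpha-fluorotestosterone. The M06 internal marker transcript was quantified by RT-PCR with capillary electrophoresis as a background control, and gain of signal was scored versus DMSO.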"}, "[6]": {"assay": "ATG_M_61_XSP1: Attagene TRANS-FACTORIAL Multi-Species (XSP1) HepG2 Assay for M61 Transcription Factor (Internal Marker) (AID 2283797)", "in_short": "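HepG2 cells transiently transfected with multiplexed GAL4-driven reporter units, dosed 24 h with 3 nM 6-alpha-fluorotestosterone present. Reporter mRNA quantified by RT-PCR, 6-FAM labelling, HpaI digestion and capillary electrophoresis; internal-marker background control, gain of signal versus DMSO.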"}, "[7]": {"assay": "ATG_M_32_XSP1: Attagene TRANS-FACTORIAL Multi-Species (XSP1) HepG2 Assay for M32 Transcription Factor (Internal Marker) (AID 2283799)", "in_short": "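HepG2 cells transiently transfected with multi-species TRANS reporter units, dosed 24 h with 3 nM 6-alpha-fluorotestosterone present. Internal-marker reporter mRNA quantified by RT-PCR and capillary electrophoresis; positive-direction fit versus DMSO.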"}, "[8]": {"target": "Peroxisome proliferator-activated receptor gamma (Homo sapiens) (UniProt P37231)", "sequence (P37231 whole entry, looked up, the tested form may be a part)": "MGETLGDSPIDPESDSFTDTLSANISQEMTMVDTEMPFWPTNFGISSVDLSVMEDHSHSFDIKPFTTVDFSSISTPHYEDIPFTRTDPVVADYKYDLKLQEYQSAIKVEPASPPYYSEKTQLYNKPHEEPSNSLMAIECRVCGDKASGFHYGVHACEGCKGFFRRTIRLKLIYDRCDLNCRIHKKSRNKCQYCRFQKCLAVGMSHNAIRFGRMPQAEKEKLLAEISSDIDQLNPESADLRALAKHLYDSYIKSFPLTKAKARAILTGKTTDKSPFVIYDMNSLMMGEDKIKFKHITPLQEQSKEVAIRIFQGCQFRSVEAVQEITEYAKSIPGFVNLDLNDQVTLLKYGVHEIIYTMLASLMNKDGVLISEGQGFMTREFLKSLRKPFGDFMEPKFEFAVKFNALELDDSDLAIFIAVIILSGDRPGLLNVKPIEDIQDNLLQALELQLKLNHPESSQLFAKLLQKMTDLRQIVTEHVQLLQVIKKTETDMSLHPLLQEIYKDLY", "assay": "ATG_hPPARg_XSP1: Attagene TRANS-FACTORIAL Multi-Species (XSP1) HepG2 Assay for human Peroxisome Proliferator-activated Receptor gamma (PPARg) (AID 2283800)", "in_short": "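HepG2 cells transiently transfected with GAL4-UAS reporter units carrying chimeric NR-Gal4 proteins; 3 nM 6-alpha-fluorotestosterone present. After 24 h dosing, reporter mRNA quantified by RT-PCR and capillary electrophoresis; gain of signal relative to DMSO.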"}, "[9]": {"target": "mouse Peroxisome Proliferator-activated Receptor gamma (PPARg), Pparg (gene 19016) (UniProt P37238)", "sequence (P37238 whole entry, looked up, the tested form may be a part)": "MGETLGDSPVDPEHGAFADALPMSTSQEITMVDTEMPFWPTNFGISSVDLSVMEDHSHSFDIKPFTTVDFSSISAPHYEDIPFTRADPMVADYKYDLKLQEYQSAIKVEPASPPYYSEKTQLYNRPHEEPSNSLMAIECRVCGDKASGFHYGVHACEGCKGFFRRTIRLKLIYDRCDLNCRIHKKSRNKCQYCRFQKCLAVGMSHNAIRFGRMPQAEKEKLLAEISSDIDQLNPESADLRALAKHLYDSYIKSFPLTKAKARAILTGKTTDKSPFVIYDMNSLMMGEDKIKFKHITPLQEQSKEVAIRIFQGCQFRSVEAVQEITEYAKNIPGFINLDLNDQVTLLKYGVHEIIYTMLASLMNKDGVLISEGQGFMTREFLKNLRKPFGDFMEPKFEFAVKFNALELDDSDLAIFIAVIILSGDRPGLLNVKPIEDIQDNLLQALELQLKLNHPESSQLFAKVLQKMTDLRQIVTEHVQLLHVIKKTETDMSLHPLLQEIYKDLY", "assay": "ATG_mPPARg_XSP1: Attagene TRANS-FACTORIAL Multi-Species (XSP1) HepG2 Assay for mouse Peroxisome Proliferator-activated Receptor gamma (PPARg) (AID 2283802)", "in_short": "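HepG2 cells transiently transfected with GAL4-UAS reporter units driven by mouse PPARg–GAL4 chimera; 3 nM 6-alpha-fluorotestosterone present. After 24 h dosing, reporter mRNA quantified by RT-PCR, fluorescent labelling and capillary electrophoresis; gain of signal versus DMSO.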"}},
  "note": "Records with an inconclusive call do not appear. Activity calls are given as the source filed them. Rule for the calls: active = hit-call score of the fitted dose curve at least 0.9, where 1 is the maximum; inconclusive = response in the unintended direction; inactive = score below 0.9.",
  "data": [
    {"smiles": "CCN(CC)C(=S)SSC(=S)N(CC)CC", "values": [
      {"measurement": "outcome", "setting": "[1]", "value": "inactive"},
      {"measurement": "AC50", "setting": "[2]", "value": "25.8 µM (active)"},
      {"measurement": "AC50", "setting": "[3]", "value": "26 µM (active)"},
      {"measurement": "outcome", "setting": "AR (gene 367)", "value": "inactive"},
      {"measurement": "AC50", "setting": "[4]", "value": "0.309 µM (active)"},
      {"measurement": "outcome", "setting": "[5]", "value": "inactive"},
      {"measurement": "outcome", "setting": "[6]", "value": "inactive"},
      {"measurement": "outcome", "setting": "[7]", "value": "inactive"},
      {"measurement": "outcome", "setting": "[8]", "value": "inactive"},
      {"measurement": "outcome", "setting": "[9]", "value": "inactive"}
    ]},
    {"smiles": "Cc1nccn1-c1ccc(Sc2cccc(C3(C(N)=O)CCOCC3)c2)cc1", "values": [
      {"measurement": "AC50", "setting": "[2]", "value": "25.5 µM (active)"},
      {"measurement": "AC50", "setting": "[3]", "value": "24 µM (active)"}
    ]},
    {"smiles": "CC(C)CCCCCCOC(=O)C1CCCCC1C(=O)OCCCCCCC(C)C", "note": "(stereo not given)", "values": [
      {"measurement": "outcome", "setting": "[2]", "value": "inactive"}
    ]},
    {"smiles": "C[C@@H](Oc1ccc(CNC(=O)c2cccnc2Oc2ccc3c(c2)OCO3)c(F)c1)C(=O)O", "values": [
      {"measurement": "outcome", "setting": "[3]", "value": "inactive"}
    ]},
    {"smiles": "c1ccc(C(O[C@@H]2CCCN(CCc3ccc4c(c3)OCO4)C2)c2ccccc2)cc1", "values": [
      {"measurement": "AC50", "setting": "[2]", "value": "41.3 µM (active)"},
      {"measurement": "AC50", "setting": "[3]", "value": "58.3 µM (active)"}
    ]},
    {"smiles": "Cc1cccc(O)c1C", "values": [
      {"measurement": "outcome", "setting": "[3]", "value": "inactive"}
    ]},
    {"smiles": "CCn1nc(C)c2c1C(=O)NCC(c1ccc(O)cc1)=N2", "values": [
      {"measurement": "AC50", "setting": "[3]", "value": "15.1 µM (active)"}
    ]},
    {"smiles": "NC(N)=O", "values": [
      {"measurement": "outcome", "setting": "[2]", "value": "inactive"},
      {"measurement": "outcome", "setting": "[3]", "value": "inactive"}
    ]},
    {"smiles": "CC(C)CC(C)O", "note": "(stereo not given)", "values": [
      {"measurement": "outcome", "setting": "[3]", "value": "inactive"}
    ]},
    {"smiles": "Cc1ccc(S(=O)(=O)NC(=O)NN2CCCCCC2)cc1", "values": [
      {"measurement": "outcome", "setting": "[3]", "value": "inactive"}
    ]},
    {"smiles": "Cc1ncc([C@@H](CCCCCCc2ccc3c(n2)NCCC3)CC(=O)O)cn1", "values": [
      {"measurement": "AC50", "setting": "[3]", "value": "0.00579 µM (active)"},
      {"measurement": "outcome", "setting": "[4]", "value": "inactive"}
    ]},
    {"smiles": "CCCCC(CC)C(=O)OCCOCCOCCOC(=O)C(CC)CCCC", "note": "(stereo not given)", "values": [
      {"measurement": "AC50", "setting": "[3]", "value": "50 µM (active)"},
      {"measurement": "outcome", "setting": "AR (gene 367)", "value": "inactive"}
    ]},
    {"smiles": "CC(C)c1nnc2ccc(-c3ocnc3-c3cc(F)ccc3F)cn12", "values": [
      {"measurement": "AC50", "setting": "[3]", "value": "37.1 µM (active)"}
    ]},
    {"smiles": "CCc1cccc(CC)c1N", "values": [
      {"measurement": "AC50", "setting": "[3]", "value": "9.94 µM (active)"},
      {"measurement": "outcome", "setting": "AR (gene 367)", "value": "inactive"}
    ]},
    {"smiles": "CCCCCCCCCCCCCCCCOS(=O)(=O)O", "values": [
      {"measurement": "AC50", "setting": "[3]", "value": "43.8 µM (active)"},
      {"measurement": "outcome", "setting": "AR (gene 367)", "value": "inactive"}
    ]},
    {"smiles": "Cn1cc[nH]c1=S", "values": [
      {"measurement": "outcome", "setting": "[3]", "value": "inactive"},
      {"measurement": "outcome", "setting": "[4]", "value": "inactive"}
    ]},
    {"smiles": "CC[C@H](C)C(=O)O[C@H]1C[C@H](O)C=C2C=C[C@H](C)[C@H](CC[C@@H](O)C[C@@H](O)CC(=O)O)[C@H]21", "values": [
      {"measurement": "outcome", "setting": "[3]", "value": "inactive"},
      {"measurement": "outcome", "setting": "[4]", "value": "inactive"}
    ]},
    {"smiles": "O=C1CN(N=Cc2ccc([N+](=O)[O-])o2)C(=O)N1", "values": [
      {"measurement": "AC50", "setting": "[4]", "value": "3.4 µM (active)"}
    ]},
    {"smiles": "NC(=O)N1c2ccccc2C=Cc2ccccc21", "values": [
      {"measurement": "outcome", "setting": "[4]", "value": "inactive"}
    ]},
    {"smiles": "O=C(O)c1cccc(C(=O)O)c1", "values": [
      {"measurement": "outcome", "setting": "[3]", "value": "inactive"}
    ]},
    {"smiles": "CCCCOC(=O)c1ccccc1", "values": [
      {"measurement": "outcome", "setting": "AR (gene 367)", "value": "inactive"}
    ]},
    {"smiles": "OC(Cn1cncn1)(Cn1cncn1)c1ccc(F)cc1F", "values": [
      {"measurement": "outcome", "setting": "[3]", "value": "inactive"}
    ]}
  ]
}
